From PubChem BioAssay (NCATS) come the findings set out here.

Inconclusive results are not listed. Where a call stands in place of a potency, no number is given. The source made the active and inactive calls. The call rests on the fitted dose curve; in most records, active means well fitted cell-killing curve with a large enough effect; inconclusive means small, poorly fitted or top-dose-only effect; inactive means flat fitted curve, though single readings scatter.
Potency means the concentration at half of the fitted maximal effect.

A short description of this assay: Cell Viability - LYMP2-011 (AID 969). Further: nearly all actives have a fitted effect of over 60% in size. The following applies: LYMP2-011 lymphoblastoid cells viability; series mostly up to 92.2 µM. An excerpt:
NIH Chemical Genomics Center [NCGC]
NIH Molecular Libraries Screening Centers Network [MLSCN]
National Institutes of Environmental Health Sciences [NIEHS]
National Toxicology Program [NTP]
We have developed a 1536-well cell-based assay for quantitative high throughput screening (qHTS) against a number of cell lines to determine in vitro cytotoxicity of small molecules. This particular assay uses a human lymphoblastoid cell line (LYMP2-011) purchased from Coriell Institute for Medical Research.
NCGC Assay Protocol Summary:
The CellTiter-Glo luminescent cell viability assay (Promega) is a homogeneous method to measure the number of viable cells in culture. The end point readout of this assay is based on quantitation of intracellular ATP, an indicator of metabolic activity, using the luciferase reaction. Luciferase catalyzes the oxidation of beetle Luciferin to oxyluciferin and light in the presence of ATP. The luminescent signal is proportional to amount of ATP present.
Using the CellTiter-Glo luminescent cell viability assay, the amount of cellular ATP was measured in the lymphoblastoid cell line with complete culture medium following compound treatment for 24 hours. The assay was performed in opaque white Kalypsys 1536-well plates. In the screen, tetraoctylammonium bromide was used as positive control. Library compounds were measured for their ability to cause acute toxicity in the cell line, as reflected by a decrease in intracellular ATP levels, in a concentration-dependent manner. […] AC50 values were determined from concentration-response data modeled with the standard Hill equation.
qHTS protocol for CellTiter Glo lymphoblastoid cellular assay
[Step] [Parameter] [Value] [Description]
1. Reagent; 5 uL; 2500 lymphoblastoid cells/well
2. Time; 5 hr; 37 C incubation
4. Controls; 23 nL; Tetraoctylammonium bromide 6.4pM to 92 uM
5. Time; 24 hr; 37 C incubation
6. Reagent; 5 uL; CellTiter Glo reagent
7. Time; 30 min; Room Temperature
8. Detection; Luminescence; Viewlux plate reader
Keywords: cell viability, cytotoxicity, lymphoblastoid cell line, luminescence, NTPHTS, NTPHTS_NCGC, NIEHS, DSSTox, MLSMR, MLSCN, NIH Roadmap, qHTS, NCGC
In the case of `Nc1ccc(O)c([N+](=O)[O-])c1`, the Potency entry was “inactive”.
Turning to `Nc1ccc(O)c(C(=O)O)c1`, the Potency result is “inactive”.
Regarding `COc1cc(CNC(=O)CCCC/C=C/C(C)C)ccc1O`, the Potency entry is “inactive”.
Take `CN(C)CCC(c1ccc(Cl)cc1)c1ccccn1` (configuration not stated): the Potency entry was “inactive”.
Then `c1ccc2sc(SSc3nc4ccccc4s3)nc2c1`, with “inactive”; and `Nc1ccc([N+](=O)[O-])cc1O`, with “inactive”; and `O=C(O)c1cc(O)c(O)c(O)c1`, with “inactive”.
Under `S=c1[nH]c2ccccc2s1` stands “inactive”; under `Nc1nc2ccc([N+](=O)[O-])cc2s1`, “inactive”; under `O=c1cc(-c2ccccc2)oc2ccccc12`, “inactive”.
Regarding `COc1cc(/C=C/C(=O)CC(=O)/C=C/c2ccc(O)c(OC)c2)ccc1O`, the Potency was 31.6 µM (active).
Under `O=C(O)/C=C\C(=O)O` stands “inactive”; under `CN1CCC[C@H]1c1cccnc1`, “inactive”.
Turning to `NCCO`, the Potency result was “inactive”.
Then `CC(C)NCC(O)COc1cccc2ccccc12` (configuration not stated), with “inactive”; and `C#C[C@]1(O)CC[C@H]2[C@@H]3CCc4cc(O)ccc4[C@H]3CC[C@@]21C`, with “inactive”; and `CC1(C)S[C@@H]2[C@H](NC(=O)[C@H](N)c3ccccc3)C(=O)N2[C@H]1C(=O)O`, with “inactive”.
With `N=C1N=C(N)c2cc3ccccc3cc21`, the Potency is 39.8 µM (active).
Under `CN(C)c1ccc(N=NS(=O)(=O)O)cc1` stands “inactive”; under `CCCOC(=O)c1ccc(O)cc1`, “inactive”.
For the molecule `CCCCCCCCCCCCCCCCCC(=O)O`, the Potency entry is “inactive”.
Under `CN(C)c1ccc(C(=C2C=CC(=[N+](C)C)C=C2)c2ccccc2)cc1` stands 0.316 µM (active).
